The values below come from PubChem BioAssay (NCATS).

Each structure is given as a SMILES string. Inconclusive results are not listed. Calls of active or inactive are those of the source. Unless noted, calls come from the whole dose curve; as a rule, active = well fitted curve in the direction sought with a large enough effect; inconclusive = small, poorly fitted or top-dose-only effect, or another doubt; inactive = no such curve, though single readings can be large; an effect the other way counts as inactive or inconclusive. *1 amine or outer side, *2 acyl side, *3 side chain or, on linkers, in order; H or OH if unused. Where a SMILES comes first, the peptide text is derived from it. Bridges are numbered along the chain shown (N, C = ends). Roman numbers before positions name the chains, in order. [ ]: non-standard residue; d: D form. ξ: configuration not given here. Actinocin(9to1) = Cc1c2oc3c(C)ccc(C(=O)[*:1])c3nc-2c(C(=O)[*:2])c(N)c1=O; ξNMeV = CNC(C(=O)O)C(C)C; ξV = CC(C)C(N)C(=O)O; Sar = CNCC(=O)O

A short description of assay [1]: P-glycoprotein substrates identified in KB-3-1 adenocarcinoma cell line, qHTS therapeutic library screen (AID 1346986). Note: nearly all actives have a fitted effect of over 60% in size. A digest of the protocol: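 Compounds were tested in dose-response against KB-3-1 and KB-8-5-11 cells at 37 degree C for 72 h, and viability was measured by luminescence. AC50 values came from curve fitting with class-based activity calls.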
Assay [2] in a line: qHTS profiling for inhibitors of Plasmodium falciparum (3D7) proliferation (AID 743322; call rule not given here;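 note: infected erythrocytes exposed to compound for 72 h before lysis; 100% = DMSO vehicle wells and 0% = 0.29 µM artemisinin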). The note with it: P. falciparum 3D7 proliferation; at 28.7 µM (top of the series) unless noted. A digest of the protocol:
(§1)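 Erythrocytes infected with P. falciparum (0.3% parasitemia, 2.5% hematocrit) incubated with compounds 72 h at 37 C, 5% CO2. Lysis with saponin/Triton buffer containing SYBR Green I, overnight at room temperature in the dark; DNA fluorescence (485/535 nm) normalised to 0.29 uM artemisinin and DMSO.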
A general note: qHTS replaces the single test concentration by a dilution series.

Assay [3] in a line: qHTS profiling for inhibitors of Plasmodium falciparum (DD2) proliferation (AID 743323; call rule not given here). The note with it: lower = more inhibition; at 28.7 µM (top of the series) unless noted. The procedure, abridged: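 P. falciparum Dd2-infected erythrocytes (0.3% parasitemia, 2.5% hematocrit) exposed 72 h at 37 C, 5% CO2. Lysis with SYBR Green, overnight at room temperature, fluorescence 485/535 nm; normalized to 0.29 uM artemisinin and DMSO.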

Assay [4] can be described thus: qHTS profiling for inhibitors of Plasmodium falciparum (HB3) proliferation (AID 743324).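 Note: 100% = DMSO vehicle wells and 0% = artemisinin-treated control wells.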 The note with it: Plasmodium falciparum HB3 blood-stage proliferation; at 28.7 µM (top of the series) unless noted. The procedure, abridged:
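P. falciparum HB3 grown in erythrocytes (0.3% parasitemia, 2.5% hematocrit final) with compound for 72 h at 37 C, 5% CO2. Parasite DNA detected by SYBR Green after saponin/triton lysis overnight; normalized to 0.29 uM artemisinin and DMSO.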

The nature of assay [5]: Identifying Small Molecule Inhibitors of Pancreatic Cancer Stem Cells (SN12C, Spheroid) (AID 1259360). Note: potency is the fitted concentration of half-maximal effect. The note with it: Potency: SN12C spheroid viability. A digest of the protocol:
(§2)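 Spheroids grown 14 days in stem cell media on nonadherent hydrogel before screening; cells attached 4 h, then compound exposure 48 h at 37C, 5% CO2. CellTiter-Glo luminescence normalized to DMSO (no inhibition) and no-cell wells (full inhibition).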

Assay [6] in a line: P-glycoprotein substrates identified in KB-8-5-11 adenocarcinoma cell line, qHTS therapeutic library screen (AID 1346987). Note: nearly all actives have a fitted effect of over 65% in size. The procedure, abridged:
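P-gp-mediated resistance screen: KB-8-5-11 cells treated 72 h with compounds in dose-response. CellTiter-Glo viability.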

A short description of assay [7]: qHTS profiling of the MIPE4 collection as inhibitors of Plasmodium falciparum (3D7) proliferation (AID 743344; call rule not given here;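 note: scaled between DMSO vehicle wells and 0.29 µM artemisinin as full inhibition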). The note with it: P. falciparum 3D7 in erythrocytes, SYBR Green DNA fluorescence, 72 h; at 28.5 µM (top of the series) unless noted. A digest of the protocol:
as §1

A short description of assay [8]: qHTS profiling of the MIPE4 collection as inhibitors of Plasmodium falciparum (DD2) proliferation (AID 743345; call rule not given here). The note with it: P. falciparum Dd2 in erythrocytes, SYBR Green DNA, 72 h; at 28.5 µM (top of the series) unless noted. A digest of the protocol:
as §1

The nature of assay [9]: qHTS profiling of the MIPE4 collection as inhibitors of Plasmodium falciparum (DD2) proliferation (Rep 2) (AID 743346; call rule not given here). The note with it: P. falciparum Dd2 in erythrocytes, SYBR Green DNA, 72 h; at 28.5 µM (top of the series) unless noted. The procedure, abridged: as §1
The nature of assay [10]: qHTS profiling of the MIPE4 collection as inhibitors of Plasmodium falciparum (HB3) proliferation (AID 743347; call rule not given here;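 note: plate controls were DMSO vehicle wells for no effect and artemisinin wells for full effect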). The note with it: P. falciparum HB3 in erythrocytes, SYBR Green DNA, 72 h; at 28.5 µM (top of the series) unless noted. The procedure, abridged:
as §1

Assay [11] in a line: Identifying Small Molecule Inhibitors of Pancreatic Cancer Stem Cells (A2780, Spheroid) (AID 1259357).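 Note: spheroids pre-formed over 14 days in stem cell medium on hydrogel; compound exposure lasted 48 h before the ATP luminescence read; 100% = DMSO treated cells and 0% = wells without cells.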 The note with it: Potency: A2780 spheroid viability. The procedure, abridged: as §2
A short description of assay [12]: Identifying Small Molecule Inhibitors of Pancreatic Cancer Stem Cells (A278, Adherent) (AID 1259361).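 Note: viability read after 48 h compound exposure; nearly all actives have a fitted effect of over 35% in size.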 The procedure, abridged: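 Spheroids grown 14 days in stem cell media on hydrogel-coated nonadherent plates; 2D lines seeded directly. Compounds added after 4 h attachment, 48 h at 37C, 5% CO2; CellTiter-Glo luminescence normalized to DMSO (no inhibition) and no-cell wells (full inhibition).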

Assay [13] can be described thus: Identifying Small Molecule Inhibitors of Pancreatic Cancer Stem Cells (Panc1, Adherent) (AID 1259362). Note: potency is the fitted concentration of half-maximal effect. The note with it: Potency: viability. The procedure, abridged:
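Pre-formed 14-day tumor spheroids or adherent cells dosed and incubated 48 h, 37C, 5% CO2. Viability assessed by CellTiter-Glo.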

Assay [14] is described as follows: Identifying Small Molecule Inhibitors of Pancreatic Cancer Stem Cells (Panc1, Spheroid) (AID 1259359).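 Note: compound exposure lasted 48 h before reading.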 Note: potency is the fitted concentration of half-maximal effect. A digest of the protocol: as §2

On to `CC12CCC3C(C)(C)C(O)CCC3(C)C1Cc1c(oc(C(=O)O)cc1=O)O2` (configuration not stated), for which the Potency result in assay [1] was “inactive”.

`C/C=C1/[C@H](O[C@@H]2O[C@H](CO)[C@@H](O)[C@H](O)[C@H]2O)OC=C(C(=O)OC)[C@H]1CC(=O)O[C@@H]1O[C@H](CO)[C@@H](O)[C@H](O)[C@H]1O`: in [1], the Potency result is “inactive”.

Turning to `CC1(CO)CC[C@]2(C(=O)O[C@@H]3O[C@H](CO)[C@@H](O)[C@H](O)[C@H]3O)CC[C@]3(C)C(=CCC4[C@@]5(C)C[C@H](O)[C@H](O[C@@H]6OC[C@@H](O)[C@H](O)[C@H]6O)[C@@](C)(CO)C5CC[C@]43C)C2C1` (some centres not stated), the outcome in assay [1] is “inactive [at 9.29 µM]”.

Turning to `C=C1C[C@]23C[C@H]1CC[C@H]2[C@@]12C=C[C@H](O)[C@@](C)(C(=O)O1)[C@H]2[C@@H]3C(=O)O`, the Potency entry in assay [1] is “inactive”.

As to `O=C(NCc1ccc(OC(F)(F)F)cc1)C1c2ccccc2C(=O)N1C1CCOCC1` (configuration not stated), in assay [1], the Potency result is “inactive”.

Take `Cc1nnc(C(C)C)n1C1CC2CCC(C1)N2CC[C@H](NC(=O)C1CCC(F)(F)CC1)c1ccccc1` (some centres not stated): the remaining parasite growth % (stronger effect = lower value) in assay [2] stood at 111%. Further, in assay [3], the activity, percent of control amounted to 102%. In assay [4], the remaining proliferation (% of control), lower = more inhibition was 96.7%. Moreover, the Potency entry in [5] and in assay [6] was “inactive” in each case.

In the case of `C[C@@H]1CCN(C(=O)CC#N)C[C@@H]1N(C)c1ncnc2[nH]ccc12`, the remaining parasite growth % (stronger effect = lower value) in assay [2] is 95.6%. The activity, percent of control in [3] amounted to 99.8%. In [7], this compound had a parasite growth, % of DMSO control of 84%. For the same compound, the parasite growth remaining, % of DMSO control (lower = more inhibition) in assay [8] was found to be 103%. Besides, the parasite growth, % of control (lower = inhibition) in assay [9] turned out to be 78.4%. This compound also had a growth, % of control in assay [10] of 96.8%. Also, the Potency result in [11] and in assay [5] was “inactive” in each case. Moreover, the IC50 (viability decrease) entry in assay [12] was “inactive”.

For `CC1(C)CC2C(C1)C1(C)CCC13OC3(CO)C2O` (configuration not stated), the Potency result in assay [1] and in assay [6] was “inactive” in each case.

For `CC(CCC1C(C(=O)O)=CC(=O)CC1(C)C)O[C@@H]1O[C@H](CO)[C@@H](O)[C@H](O)[C@H]1O` (some centres not stated), in assay [1], the Potency result is “inactive”.

In the case of `CCOc1cc2ncc(C#N)c(Nc3ccc(OCc4ccccn4)c(Cl)c3)c2cc1NC(=O)/C=C/CN(C)C`, the remaining parasite growth % (stronger effect = lower value) in assay [2] is -0.375%. Further, in assay [3], the activity, percent of control amounted to 5.17%. Besides, the remaining proliferation (% of control), lower = more inhibition in assay [4] was -0.513%. Further, the Potency in assay [5] was 4.69 µM (active); in [13], 2.64 µM (active). Moreover, in [12], the IC50 (viability decrease) is 1.18 µM (active).

On to `CNC1CCN(C(Cc2cccc(-c3ccncc3)c2)C(=O)c2sc3c(F)ccc(F)c3c2Cl)CC1` (configuration not stated), for which the remaining parasite growth % (stronger effect = lower value) in assay [2] amounted to 0.218%. Moreover, the activity, percent of control in assay [3] was 0.386%. Besides, the remaining proliferation (% of control), lower = more inhibition in [4] is -0.323%. Also, the Potency entry in assay [11] was “inactive”.

Take `O=C(O)CC/C=C\CC[C@H]1[C@@H](N2CCCCC2)[C@@H](O)C[C@@H]1OCc1ccc(-c2ccccc2)cc1`: the remaining parasite growth % (stronger effect = lower value) in assay [2] came to 58.6%. Further, the activity, percent of control in assay [3] was determined as 86.9%. Besides, the remaining proliferation (% of control), lower = more inhibition in [4] is 76.1%. Moreover, the Potency entry in [14] and in [5] was “inactive” each time. Moreover, the IC50 (viability decrease) result in assay [12] is “inactive”.

In the case of `Nc1nc(CC(=O)Nc2ccc(CCNCC(O)c3ccccc3)cc2)cs1` (configuration not stated), the Potency entry in [1] and in [6] was “inactive” throughout.

With `O=C1NC(=Nc2ccccc2F)S/C1=C\c1ccc(C(=O)O)cc1`, the Potency entry in [1] and in [6] was “inactive” each time.

`CCCCCCCCCCCCCCCCCCOP(=O)([O-])OC1CC[N+](C)(C)CC1`: the remaining parasite growth % (stronger effect = lower value) in assay [2] amounted to 98.6% [at 18.4 µM]. Besides, in assay [3], the activity, percent of control is 114% [at 18.4 µM]. Further, in [4], the remaining proliferation (% of control), lower = more inhibition was 112% [at 18.4 µM]. For the same compound, the Potency result in assay [11] and in assay [5] was “inactive” each time. The IC50 (viability decrease) in assay [12] is 8.12 µM (active).

On to `CC1CC(O)C2(C)C(C(=O)O)=CCCC2C1(C)CCc1ccoc1` (configuration not stated), for which the Potency result in assay [1] was “inactive”.

In the case of `Cc1c2oc3c(C)ccc(C(=O)N[C@@H]4C(=O)NC(C(C)C)C(=O)N5CCC[C@H]5C(=O)N(C)CC(=O)N(C)C(C(C)C)C(=O)O[C@@H]4C)c3nc-2c(C(=O)N[C@@H]2C(=O)NC(C(C)C)C(=O)N3CCC[C@H]3C(=O)N(C)CC(=O)N(C)C(C(C)C)C(=O)O[C@@H]2C)c(N)c1=O` (some centres not stated) (I: T[ξV]P[Sar][ξNMeV] / II: T[ξV]P[Sar][ξNMeV]; ester I:1-I:C, II:1-II:C; linker I:N-II:N via Actinocin(9to1)), in assay [2], the remaining parasite growth % (stronger effect = lower value) was -2.78%. Moreover, the activity, percent of control in [3] was -1.83%. In addition, the remaining proliferation (% of control), lower = more inhibition in [4] was -2.59%. The Potency in assay [14] is 0.0047 µM (active); in assay [5], 0.0047 µM (active); in assay [13], 0.0132 µM (active).

`CCC(C)/C=C(C)/C=C/C1=CC2=C(Cl)C(=O)C(C)(OC(C)=O)C(=O)C2=CN1CCCC(=O)O` (configuration not stated): the Potency result in assay [1] and in assay [6] was “inactive” in each case.

`COC(=O)C1=C(C)NC(C)=C(C(=O)OCCCN2CCC(c3ccccc3)(c3ccccc3)CC2)[C@H]1c1cccc([N+](=O)[O-])c1`: the remaining parasite growth % (stronger effect = lower value) in assay [2] is -1.45%. Also, the activity, percent of control in [3] is -0.102%. Moreover, in assay [4], the remaining proliferation (% of control), lower = more inhibition is -0.517%. The Potency entry in assay [11] is “inactive”. Further, the IC50 (viability decrease) in assay [12] is 26.4 µM (active).
